# Among all 63,000 compounds or so, about 1,100 (1.7%) were called active. The list comes from a sample in which actives are over-represented; it also holds similar structures and randomly drawn compounds. Entries with a potency or affinity are not part of this list. Values without a mark were called inactive. No stated cut-off is given here; in the data, active means cytotoxicity above about 50%; inactive means the rest.
# Test: HPDE-C7 pancreatic duct cell viability loss – fluorescence, HTS (AID 430);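 further: cells exposed to compound for 48 hours before viability readout; 0% = vehicle and 100% = reference cytotoxic drug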
# Settings: HPDE-C7 pancreatic duct cells viability, at 10 µM, hits give high values
row,SMILES,cytotoxicity
1,O=C(Oc1cccc(Oc2ccccc2)c1)N1CCOCC1,-6.3%
2,O=C(Oc1cccc(Br)c1)c1cccnc1,-5%
3,Cn1c(=O)cc(SCC(=O)NCc2ccco2)c2ccccc21,-4.4%
4,CSCCC(C(=O)Nc1ccc2c(c1)OCO2)N1C(=O)c2ccccc2C1=O (stereo unspecified),0.6%
5,Cc1ccc(Nc2nc(CSc3nnnn3-c3ccccc3)cc(=O)[nH]2)cc1,12%
6,N#Cc1nc(-c2ccc(OCc3ccccc3)cc2)oc1N1CCOCC1,14.5%
7,O=C(O)CC(c1ccc(Cl)cc1)N1C(=O)CCC1=O (stereo unspecified),-2.8%
8,O=C(NC(O)C(=O)c1cccs1)c1cccnc1 (stereo unspecified),-20.3%
9,c1ccc(CN2CCN(c3ncccn3)CC2)nc1,6%
10,CCOc1ccc(-c2nnn(CC(=O)Nc3cc(OC)ccc3OC)n2)cc1OCC,69.5% (active)
11,CCCc1ccc(Oc2cn[nH]c2-c2ccc(O)c(C)c2O)cc1,103% (active)
12,COc1ccc(CC(=O)Nc2ccc(-c3noc(-c4cc(OC)c(OC)c(OC)c4)n3)cc2)cc1,-2.7%
13,COc1ccc(N2CCN(Cc3cc(=O)oc4ccc(Cl)cc34)CC2)cc1,-1.8%
14,Cc1cccc(N2CCN(C(=O)c3ccc(N4CCCC4=O)cc3)CC2C)c1 (stereo unspecified),-1.7%
15,COC(=O)C1=C(C)N(C)C(=O)NC1c1cc(Cl)cc(Cl)c1OC (stereo unspecified),1.6%
16,CCOc1nc2ccccc2nc1NS(=O)(=O)c1ccccc1,0.8%
17,NC(=O)CSc1nc2ccccc2n1-c1ccccc1,-1.9%
18,COc1ccc(-c2[nH]ncc2-c2ccc(Cl)cc2)c(O)c1,41.2%
19,O=C(Nc1ccncc1)C1CCCN(S(=O)(=O)c2cccc3cccnc23)C1 (stereo unspecified),53.3% (active)
20,COc1ccccc1Oc1ccc(S(=O)(=O)Nc2cccnc2)cc1,51.5% (active)
21,CCCCCc1cc(O)c2c(C)cc(=O)oc2c1,50.3% (active)
22,CCCn1c(N)c(N(C)C)c(=O)n(CC(=O)Nc2ccc(OC(F)(F)F)cc2)c1=O,-2.7%
23,O=C(Nc1ccc(N2CCN(C(=O)c3ccccc3)CC2)cc1)c1ccc(Br)o1,-3.2%
24,COc1cccc(C(=O)/C=C/Nc2cc(C)ccc2O)c1,65.2% (active)
25,CCOC(=O)c1ccc(OCC(=O)c2ccc(O)cc2O)cc1,-2.2%
26,Cc1nc2ccccc2nc1CSc1nncs1,3.3%

row,SMILES,cytotoxicity
1,O=C1c2ccccc2NC(c2ccc(F)cc2)N1Cc1ccco1 (stereo unspecified),1.1%
2,Cc1ccc(-n2ncc(C(=O)N3CCc4ccccc4C3)c2NC(=O)c2ccco2)cc1C,71.2% (active)
3,O=C(NC1CCc2ccccc21)C1CCN(S(=O)(=O)c2ccc(-n3cnnn3)cc2)CC1 (stereo unspecified),-11%
4,CCC(=O)Nc1nnc(-c2ccco2)o1,-23.7%
5,CN(Cc1ccccc1)C(=O)CSc1nnc(-c2ccco2)n1-c1ccccc1,-10.3%
6,CCOc1ccc(-c2nnn(CC(=O)Nc3ccccc3OC)n2)cc1OCC,-3.5%
7,CC1=C(C(=O)OCC2CCCO2)C(c2cccc(O)c2)NC(=O)N1 (stereo unspecified),-6.4%
8,CSc1nc(SCC(=O)NCc2ccco2)c2c3c(sc2n1)CN(C)CC3,-9.6%
9,O=c1oc(-c2cccs2)nc2sc3c(c12)CCC3,28.2%
10,C=CCn1c(SCC(=O)NC(=O)NCc2ccco2)nc2sc(CC)cc2c1=O,57.6% (active)
11,O=C1CC(c2cccs2)c2cc3c(cc2N1)OCCO3 (stereo unspecified),5.6%
12,COCCNC(=O)c1ccccc1NC(=O)c1ccc(OC)c(OC)c1,-2.2%
13,CCOC(=O)c1c(C2COc3ccccc3O2)csc1N (stereo unspecified),-2.8%
14,COc1ccc(Cn2nnnc2CN2CCOCC2)cc1,-5.5%
15,Nc1c(C(=O)NCCN2CCOCC2)c2nc3ccccc3nc2n1-c1ccc2c(c1)OCO2,1%
16,Cc1ccc2c(c1)N(C(=O)CSc1nncn1C)C(C)(C)c1ssc(=S)c1-2,14.3%
17,CC(=O)N1CCc2cc(S(=O)(=O)CCC(=O)NCc3ccc4c(c3)OCO4)ccc21,-4.4%
18,O=C(CN1CCc2ccccc2C1)Nc1ccccc1N1CCCCCC1,93.4% (active)
19,CN(C)c1ccc(-c2nn3c(-c4ccncc4)nnc3s2)cc1,-9.1%
20,COc1cc(C(=O)Nc2cccc(-c3nncn3C)c2)cc(OC)c1OC,-13.4%
21,CCCn1c(C)cc(C(=O)COc2ncnc3sccc23)c1C,-1.4%
22,N#CC1=C(N)NC(SCC(=O)O)=C(C#N)C12CCCC2,4.9%
23,CC(=Nc1ccccc1)Nc1ccccc1,-13.5%
24,O=C1Nc2ccccc2C12OCC(COc1ccc(Cl)cc1)O2 (stereo unspecified),30.3%
25,CCCCn1c(NC(=O)c2ccc(F)cc2)c(C#N)c2nc3ccccc3nc21,73.6% (active)

# Source: PubChem BioAssay AID430 (Sanford-Burnham Center for Chemical Genomics, 2006)
